# According to PubChem BioAssay (NCI):
# The panel holds about 83,000 compounds, 20% with a hit somewhere; the sample as a whole holds those more often.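 Each cell line was grown in a 96-well plate and treated with one concentration of compound for 48 hours. Values below 10 were considered active.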 Unmarked numbers belong to inactive results. Activity calls are given as the source filed them.
# System: UO-31 renal
# Assay: NCI-60 one-dose screen, 48 h (100 = growth as untreated, 0 = no growth, -100 = all killed)
# Details: 10 µM unless noted
row,SMILES,growth
1,CC(C)(C)c1cc(C(=O)Nc2ccccc2C(=O)NCCN)cc(C(C)(C)C)c1,27.9%
2,N=C(N)c1ccc(-c2ccc(-c3ccc(-c4cccs4)s3)s2)cc1F,76.5%
3,Cc1c(Cn2cc(COc3ccc(Br)cc3)nn2)c(C)c(Cn2cc(COc3ccc(Br)cc3)nn2)c(C)c1Cn1cc(COc2ccc(Br)cc2)nn1,85.5%
4,CCc1ccc(-c2ccc(COc3ccc(CC4SC(=O)NC4=O)cc3)cc2)cc1 (configuration not stated),61.1%
5,Cc1ccc(N)c(O)c1,84.5%
6,CCCCN(CCCC)CC(O)c1ccc(OCc2ccccc2)c2ccccc12 (configuration not stated),28.9%

# System: TK-10 renal
# Assay: as above
# Details: 10 µM unless noted
row,SMILES,growth
1,CNc1cc(C(=O)O)nc(NC)n1,99.2%
2,Brc1ccc2c(c1)CN(C1CCCCC1)CO2,111%
3,CCN=C1C=CC(=C(c2ccc(N(CC)CC)cc2)c2ccc(N(CC)CC)cc2)c2ccccc21,-51.9% (active)
4,O=C(CSc1nc2ccc([N+](=O)[O-])cc2[nH]1)Nc1ccc(F)c(Cl)c1,25.1%
5,COc1ccc(-c2ccc(NNC(=O)c3ccc(F)cc3)nn2)cc1OC,43.7%
6,CCOC(CNC(=O)c1cccc([N+](=O)[O-])c1)OCC,82.8%
7,CN(C)C(=S)Sc1ccc([N+](=O)[O-])cc1[N+](=O)[O-],67.8%
8,CCN(CC)CC(C)Nc1ccc(C)c2sc3ccccc3c(=O)c12 (configuration not stated),68.1%
9,CN(C)Cc1ccc[nH]1,131%
10,CNC(=O)c1cc(Oc2cccc3nc(NC(=O)Nc4cc(C(F)(F)F)cc(C(F)(F)F)c4)ccc23)ccn1,-25% (active)
11,CC1=CC[C@@H]2C(C)(C)[C@@H](O)CC[C@@]2(C)[C@@H]1COc1ccc2ccc(=O)oc2c1,82.3%
12,CC(=O)CC(=O)SC1=NCCS1,110%
13,CSc1cccc([N+](=O)[O-])c1,108%
14,O=C1/C(=C\c2cccn2Cc2ccccc2)c2ccccc2N1c1c(Cl)cccc1Cl,22.9%
15,COc1ncnc2c(-c3ccccc3)cn(COCc3ccccc3)c12,43.1%
16,C=C(C)[C@@H]1CC[C@]2(C(=O)NCCCN)CC[C@]3(C)[C@H](CC[C@@H]4[C@@]5(C)CC[C@H](O)C(C)(C)[C@@H]5CC[C@]43C)[C@@H]12,-32.2% [100 µM] (active)
17,COc1ccc(/C=C/C=C\C(=O)c2ccc(-n3ccnc3)cc2)cc1,96.3%
18,Cc1ccccc1-n1nnc(C(=O)Nc2nc3ccc(F)cc3s2)c1C,71.4%
19,O=C(N/N=C/c1ccc([N+](=O)[O-])cc1)c1ccc(Br)o1,131%

row,SMILES,growth
1,Cc1nc(-c2ccccc2)sc1CC#N,79.4%
2,O=S(=O)(/N=c1/n(-c2ccccc2)nc2n1CCN2C1=NCCN1)c1ccc(-c2ccccc2)cc1,108%
3,Nc1ccc2c(c1)Cc1cc(NC(=O)C(F)(F)F)ccc1-2,106%
4,O=C(Nc1ccc(C(=O)/C=C/c2ccc(N3CCOCC3)cc2)cc1)Nc1ccc([N+](=O)[O-])cc1,88.5%
5,C=CCc1nc2ccccc2s1,94.3%
6,O=C(Nc1cc(F)cc2cccnc12)c1cnc(N2CCNCC2)cn1,66.6%
7,C[n+]1c2ccccc2nc2c(N)cc(N)cc21,126%
8,CCOC(=O)CCC[P+](c1ccccc1)(c1ccccc1)c1ccccc1,95.9%
9,COc1ccc2nc3ccccc3c(NCCNCCO)c2c1,-12.7% (active)
10,c1nc(N2CCOCC2)c2[nH]ccc2n1,95.3%
11,Oc1c(CNCCNCc2cc(Cl)cc(Cc3ccccc3)c2O)cc(Cl)cc1Cc1ccccc1,36.8%
12,COc1cc(Cl)cc(-c2nn(C(=O)NS(=O)(=O)c3ccccc3)cc2-c2ccncc2)c1,97.2%
13,COc1cccc(-c2[nH]c(=S)ncc2C(=O)c2ccccc2)c1,100%
14,CC(C)(C)c1cc(C(=O)Nc2ccccc2C(=O)NCCN)cc(C(C)(C)C)c1,75.5%
15,N=C(N)c1ccc(-c2ccc(-c3ccc(-c4cccs4)s3)s2)cc1F,122%
16,Cc1c(Cn2cc(COc3ccc(Br)cc3)nn2)c(C)c(Cn2cc(COc3ccc(Br)cc3)nn2)c(C)c1Cn1cc(COc2ccc(Br)cc2)nn1,67.4%
17,CCc1ccc(-c2ccc(COc3ccc(CC4SC(=O)NC4=O)cc3)cc2)cc1 (configuration not stated),92.8%
18,Cc1ccc(N)c(O)c1,158%
19,CCCCN(CCCC)CC(O)c1ccc(OCc2ccccc2)c2ccccc12 (configuration not stated),78.2%

# System: ACHN renal
# Assay: as above
# Details: 10 µM unless noted
row,SMILES,growth
1,CNc1cc(C(=O)O)nc(NC)n1,99.9%
2,Brc1ccc2c(c1)CN(C1CCCCC1)CO2,98.9%
3,CCN=C1C=CC(=C(c2ccc(N(CC)CC)cc2)c2ccc(N(CC)CC)cc2)c2ccccc21,-94.9% (active)
4,O=C(CSc1nc2ccc([N+](=O)[O-])cc2[nH]1)Nc1ccc(F)c(Cl)c1,16.9%
5,COc1ccc(-c2ccc(NNC(=O)c3ccc(F)cc3)nn2)cc1OC,54.8%
6,CCOC(CNC(=O)c1cccc([N+](=O)[O-])c1)OCC,108%
7,CN(C)C(=S)Sc1ccc([N+](=O)[O-])cc1[N+](=O)[O-],-44.4% (active)
8,CCN(CC)CC(C)Nc1ccc(C)c2sc3ccccc3c(=O)c12 (configuration not stated),37.8%
9,CN(C)Cc1ccc[nH]1,101%
10,CNC(=O)c1cc(Oc2cccc3nc(NC(=O)Nc4cc(C(F)(F)F)cc(C(F)(F)F)c4)ccc23)ccn1,-25.8% (active)
11,CC1=CC[C@@H]2C(C)(C)[C@@H](O)CC[C@@]2(C)[C@@H]1COc1ccc2ccc(=O)oc2c1,48.6%
12,CC(=O)CC(=O)SC1=NCCS1,108%
13,CSc1cccc([N+](=O)[O-])c1,102%
14,O=C1/C(=C\c2cccn2Cc2ccccc2)c2ccccc2N1c1c(Cl)cccc1Cl,53.7%
15,COc1ncnc2c(-c3ccccc3)cn(COCc3ccccc3)c12,51%
16,C=C(C)[C@@H]1CC[C@]2(C(=O)NCCCN)CC[C@]3(C)[C@H](CC[C@@H]4[C@@]5(C)CC[C@H](O)C(C)(C)[C@@H]5CC[C@]43C)[C@@H]12,-49.2% [100 µM] (active)
17,COc1ccc(/C=C/C=C\C(=O)c2ccc(-n3ccnc3)cc2)cc1,94.4%
18,Cc1ccccc1-n1nnc(C(=O)Nc2nc3ccc(F)cc3s2)c1C,64.7%
19,O=C(N/N=C/c1ccc([N+](=O)[O-])cc1)c1ccc(Br)o1,107%

row,SMILES,growth
1,Cc1nc(-c2ccccc2)sc1CC#N,102%
2,O=S(=O)(/N=c1/n(-c2ccccc2)nc2n1CCN2C1=NCCN1)c1ccc(-c2ccccc2)cc1,101%
3,Nc1ccc2c(c1)Cc1cc(NC(=O)C(F)(F)F)ccc1-2,104%
4,O=C(Nc1ccc(C(=O)/C=C/c2ccc(N3CCOCC3)cc2)cc1)Nc1ccc([N+](=O)[O-])cc1,94.4%
5,C=CCc1nc2ccccc2s1,101%
6,O=C(Nc1cc(F)cc2cccnc12)c1cnc(N2CCNCC2)cn1,28.4%
7,C[n+]1c2ccccc2nc2c(N)cc(N)cc21,96.7%
8,CCOC(=O)CCC[P+](c1ccccc1)(c1ccccc1)c1ccccc1,97.9%
9,COc1ccc2nc3ccccc3c(NCCNCCO)c2c1,-27.4% (active)
10,c1nc(N2CCOCC2)c2[nH]ccc2n1,109%
11,Oc1c(CNCCNCc2cc(Cl)cc(Cc3ccccc3)c2O)cc(Cl)cc1Cc1ccccc1,10.3%
12,COc1cc(Cl)cc(-c2nn(C(=O)NS(=O)(=O)c3ccccc3)cc2-c2ccncc2)c1,80%
13,COc1cccc(-c2[nH]c(=S)ncc2C(=O)c2ccccc2)c1,91.1%
14,CC(C)(C)c1cc(C(=O)Nc2ccccc2C(=O)NCCN)cc(C(C)(C)C)c1,-90.3% (active)
15,N=C(N)c1ccc(-c2ccc(-c3ccc(-c4cccs4)s3)s2)cc1F,101%
16,Cc1c(Cn2cc(COc3ccc(Br)cc3)nn2)c(C)c(Cn2cc(COc3ccc(Br)cc3)nn2)c(C)c1Cn1cc(COc2ccc(Br)cc2)nn1,66.7%
17,CCc1ccc(-c2ccc(COc3ccc(CC4SC(=O)NC4=O)cc3)cc2)cc1 (configuration not stated),69.5%
18,Cc1ccc(N)c(O)c1,91%
19,CCCCN(CCCC)CC(O)c1ccc(OCc2ccccc2)c2ccccc12 (configuration not stated),71.7%
